# About 13,000 (27%) of roughly 48,000 compounds showed an effect of 50% or more. This is one part of the list.
# System: Wolbachia pipientis
# Assay: Anti-Wolbachia Cell-Based Screen
# Type: functional
# Parameters: scale not given: in the data most compounds retested in dose-response had high values
# Conditions: 5 µM
row,Compound,Percent Effect
1,CCn1cnnc1C1CCN(C(=O)COc2ccccc2)CC1,2.9%
2,CCOC(=O)[C@H]1[C@@H](O)C(=O)N(C)C12CCN(C(=O)OC)CC2,97.39%
3,COc1ccccc1N1CCN(C(=O)CSCC2CC2)C(C)C1 (stereo unspecified),12.11%
4,Cc1nn(C)c(Cl)c1C1CCCN1Cc1ccccn1 (stereo unspecified),85.99%
5,CCC(C)C(=O)NCc1ccc(-n2cncn2)nc1 (stereo unspecified),-5.498%
6,O=C(Cn1ccc(=O)cc1)N1C[C@H]2CC[C@@H]1CN(c1ncccn1)C2,-6.945%
7,Cc1ccc(-c2noc(CN3CCOC(Cn4cncn4)C3)n2)cc1 (stereo unspecified),-2.106%
8,CCn1c(CN(C)C(C)CSC)nc2c(F)cccc21 (stereo unspecified),-3.593%
9,CN(CCc1ncnn1C1Cc2ccccc2C1)C1CCS(=O)(=O)C1 (stereo unspecified),86.57%
10,COc1ccc(C)cc1CN1CCN(Cc2nccn2C)CC1,-6.315%
11,O=C(N1CCOCC1)N1CCc2ncnc(NC3CC3)c2CC1,0.5236%
12,CC(C(=O)Nc1ncccn1)N1CCc2[nH]nc(C(F)(F)F)c2C1 (stereo unspecified),-12.45%
13,Cc1cc(NC(=O)CNc2cccc(C(=O)N3CCCC(O)C3)c2)no1 (stereo unspecified),-4.959%
14,Cc1ccccc1C(C)(C)CNC(=O)CN(C)c1cnccn1,6.052%
15,Cn1cc2ncn(CCCOc3cccnc3)c(=O)c2n1,-2.569%
16,CC(C)c1ccc(/C=C/CC(=O)NC2CCN(C(N)=O)CC2)cc1,-28.76%
17,Cc1nn(C)c(C)c1NC(=O)CN1CCCC1c1noc(C2CC2)n1 (stereo unspecified),-4.679%
18,CCC(CC)C(CNC(=O)Nc1ccc(C)cc1)N1CCOCC1 (stereo unspecified),4.516%
19,FC(F)(F)c1n[nH]c2c1CN(CCc1ccccn1)CC2,-4.323%
20,Cc1nc(CN2CCCC(Cn3cncn3)C2)no1 (stereo unspecified),79.74%
21,O=C(Cc1cccc(O)c1)NCCNc1nccc(C(F)(F)F)n1,-3.193%
22,O=C(NCc1ccc(-c2ccn[nH]2)cc1)N1CCC(N2CCCC2)C1 (stereo unspecified),1.692%
23,Cc1nn(C)c(C)c1S(=O)(=O)NCC1(C(N)=O)CCOCC1,87.99%
24,COCCNC(=O)CSCc1nc(O)c2cc(C(C)C)sc2n1,-3.697%

row,Compound,Percent Effect
1,Cc1nnc(CN(Cc2ccc(Cl)c(Cl)c2)C2CC2)o1,12.83%
2,CCC(=O)NC1CCCN(Cc2ccc(-n3ccnc3)cc2)C1 (stereo unspecified),12%
3,CCC1(C(=O)O)CCCN(C(=O)c2ccc(O)c(Cl)c2)C1 (stereo unspecified),-6.141%
4,Cc1noc(C)c1CNC(=O)N(C1CC1)C(C)c1ccco1 (stereo unspecified),-2.539%
5,COCC(=O)N1CCC2(CC1)CC(N1CCN(C)CC1)CO2 (stereo unspecified),-3.796%
6,COC(=O)CCNC(=O)c1ccoc1CN1c2ccccc2CC1C (stereo unspecified),-5.639%
7,CN(C)Cc1nnc(C2CCCN(c3ncccc3F)C2)n1C (stereo unspecified),-23.88%
8,O=C(O)C(F)(F)F.O=C([C@@H]1C[C@@H]2CCN(C3CCOCC3)C[C@@H]2O1)N1CCCC1,130.2%
9,Cc1n[nH]c(C)c1-c1nccnc1CC1CCN(C(C)C)CC1,127%
10,CCNC(=O)c1nnn(Cc2ccccc2)c1OC,0.7251%
11,CCS(=O)(=O)Cc1nnnn1-c1ccccc1,1.834%
12,CC(NC(=O)CCN1CCOC1=O)(c1ccccc1)c1ccccc1,8.215%
13,COCCCSc1ccc(NCc2ccc(C)cn2)cc1,-7.055%
14,CCOc1ccc(NC(=O)C2OC(c3cccs3)=NN2C(C)=O)cc1 (stereo unspecified),122.8%
15,Cc1nc2ccccn2c1CN1C[C@@H](CN(C)C)[C@@H](CO)C1,-2.196%
16,Cc1cccc(NC(=O)c2cncc(C3CCNCC3)n2)n1,105%
17,O=C(C1CNCCN1C(=O)CCc1cccnc1)N1CCOCC1 (stereo unspecified),99.11%
18,Cc1occc1C(=O)N1CC[C@@H](N2CCOCC2)[C@@H]1Cc1ccccc1,5.558%
19,Cc1ccc(-n2cc(C(=O)N3CCCC(n4cccn4)C3)nn2)cc1 (stereo unspecified),117.4%
20,Cc1noc(C)c1CN1CCC2(CC1)C(c1ccccc1)CC(=O)N2C.O=C(O)C(F)(F)F (stereo unspecified),90.48%
21,Cc1nc(CN2CCN(C(=O)CC(C)(C)c3ccccc3)CC2)no1,6.376%
22,CCN(Cc1cccs1)S(=O)(=O)N(C)C(C)C,15.86%
23,CCC(C)(CC(=O)O)NC(=O)Cc1ccccc1F (stereo unspecified),-2.363%
24,Cc1nc(CN2CCCN(c3nccs3)CC2)no1,78.71%

row,Compound,Percent Effect
1,Cc1csc([C@@H]2C[C@H]3CN(c4ncc(F)cn4)C[C@H]3O2)n1.O=C(O)C(F)(F)F,98.65%
2,Cc1cn([C@H]2CCNC[C@]2(C)O)c(=O)[nH]c1=O,91.37%
3,CC1CN(C)CCN1C(=O)c1cnn(-c2ccc(Cl)cc2)c1 (stereo unspecified),3.844%
4,CC(C)n1cc(S(=O)(=O)NCCc2nnc3ccccn23)cn1,-12.48%
5,Cn1nc(CN2CCOCC2)c2c1CN(Cc1ccsc1)C2.O=C(O)C(F)(F)F.O=C(O)C(F)(F)F,1.369%
6,Cc1nnc(NC(=O)NCc2ccc(OC3CCCC3)nc2)s1,94.72%
7,CS(=O)(=O)N[C@H]1CCO[C@]2(CCN(CC3CCOCC3)C2)C1.O=C(O)C(F)(F)F,0.7443%
8,CN(CCC(O)c1ccccc1)Cc1ccccc1C#N (stereo unspecified),111.8%
9,COc1c(CNC(c2ccc(F)cc2)c2nccn2C)c(C)nn1C (stereo unspecified),-17.53%
10,CO[C@H]1CO[C@@]2(CCCN(C(=O)C3CC=CC3)C2)C1,107.2%
11,c1ccc(Cn2cccn2)c(CNCC2CNc3ccnn3C2)c1 (stereo unspecified),2.44%
12,CC[C@H]1CN(C(=O)C2CC2)CC[C@H]1CC(=O)NCCN1CCOCC1,0.8633%
13,COc1ccc(C(CNC(=O)c2cnc(C)cn2)N2CCOCC2)cc1 (stereo unspecified),15.25%
14,Cc1occc1CNC(=O)C1(C)CCCN1C(=O)c1ccccc1 (stereo unspecified),-1.558%
15,COC(=O)c1ccc(N2CCN(C(=O)c3ccn(C)c(=O)c3)CC2)cc1,7.353%
16,CCn1ccnc1CN1CCCC(CO)(Cc2cccc(OC)c2)C1 (stereo unspecified),5.509%
17,CS(=O)(=O)N1C[C@@H]2COC[C@]2(COCC(=O)N2CCCC2)C1,114.9%
18,CCn1c(N)nc2cc(C(=O)N3CCCOCC3)cnc21,-12.44%
19,COCc1noc(-c2ccc(N3CCCCC3COC)nc2)n1 (stereo unspecified),2.136%
20,Cc1c[nH]nc1C1CCCCN1C(=O)Cn1cc(Cl)cn1 (stereo unspecified),-1.424%
21,CCN1CCOC(CNc2nccc(OC)n2)C1 (stereo unspecified),1.918%
22,O=C1Nc2ccccc2C1C1CCN(C(=O)C2CC2)CC1 (stereo unspecified),-3.481%
23,CNCC(=O)N1CCCC(c2ccnc(Nc3cnccn3)n2)C1 (stereo unspecified),90.62%
24,Cn1cnc2cc(C(=O)N3CCN(CCO)[C@@H]4CS(=O)(=O)C[C@@H]43)ccc21,-4.245%

row,Compound,Percent Effect
1,Cc1c(Cl)cccc1NC(=O)Cn1cc(C(=O)O)ccc1=O,1.545%
2,COCCCNC(=O)Nc1cc(-c2ccccc2C)nn1CCO,-5.534%
3,CC(=O)NCC(=O)N1CCCC2(CCC(=O)N(CCc3c[nH]cn3)C2)C1 (stereo unspecified),7.336%
4,COc1ncc(Cl)c(NCc2ccc([S+](C)[O-])cc2)n1 (stereo unspecified),-2.144%
5,CC(C)Cc1cc(CNC(=O)C2CCCN(C(=O)N(C)C)C2)no1 (stereo unspecified),1.053%
6,O=C(c1cccc(CNCC2CNc3ccnn3C2)c1)N1CCCC1 (stereo unspecified),2.865%
7,Cc1cc(C)c2cc(CNCc3ccco3)c3nn(C)c(=O)n3c2c1,111.5%
8,Cc1cnn(CC2CCCCN2CCn2cncn2)c1 (stereo unspecified),-5.934%
9,O=C1NC[C@@]2(C(=O)O)CN(Cc3cccc(Oc4ccccc4)c3)C[C@@H]12,-29.67%
10,CCC(C)(C)NC(=O)CN(Cc1cccc(O)c1)C1CCC(O)CC1 (stereo unspecified),-0.7077%
11,O=c1cc(-c2cccnc2)nc(-c2ccc(CN3CC[C@H](O)C3)cc2)[nH]1,-0.3576%
12,CC(=O)N1C[C@@H](c2ccsc2)[C@@H]2CN(CC3CCCCC3)CC[C@@H]21,84.31%
13,COCCN(C)[C@@H]1c2ccccc2C2(CCNCC2)[C@H]1O,2.267%
14,Cn1cc(CNC2CC3(CCN(CC4CC4)CC3)c3ccccc32)cn1.O=C(O)C(F)(F)F.O=C(O)C(F)(F)F.O=C(O)C(F)(F)F (stereo unspecified),-14.88%
15,Cc1[nH]c2c(F)cccc2c1CC(=O)N1CCCC(N)CC1 (stereo unspecified),-2.417%
16,CNC(=O)CN1CCC2(CCCN(CC3CCOC3)C2)CC1.O=C(O)C(F)(F)F.O=C(O)C(F)(F)F (stereo unspecified),105.4%
17,O=C(NCc1nnc2n1CCC2)NCC1(c2cccc(F)c2)CC1,112.3%
18,COc1ccccc1N1CCN(C(=O)CCCS(N)(=O)=O)C(C)C1 (stereo unspecified),-9.849%
19,Cc1cccc2c1nc(CCO)n2-c1ccc(C(=O)N2CCOCC2)o1,-4.594%
20,Cc1csc(N2CCN(CC(=O)Nc3cccnc3)CC2C)n1 (stereo unspecified),114.5%
21,O=c1cc(Cn2cncn2)nc2n1CCCN(CC1CC1)C2,-9.621%
22,CN(C)C(=O)CCC(=O)N1CCC2(CC1)COC2,-20.99%
23,CCc1ccc(CN(C/C=C/c2ccccc2)CCOC)nc1,-1.399%
24,Cc1noc(C(C)C)c1C(=O)NCc1ccc(N(C)C)c(F)c1,78.48%

# Reference: ChEMBL document CHEMBL3988442, “University of Dundee, Small-Polar-MMV Screening Library” (2021)
